Measured potencies and affinities stand elsewhere.
Experiments:
Klebsiella pneumoniae = conditions: Concentration 20 uM; ASSAY_TEST Inhibition of Bacterial Growth; detection method Absorption (OD600); MEDIA CAMHB; plate type 384well; NBS; CORNING #3640; time 18 hr
Candida albicans = conditions: 20 µM
Cryptococcus neoformans = conditions: Concentration 20 uM; ASSAY_TEST Inhibition of Fungal Growth; detection method Resazurin; Absorption (OD600-OD570); plate type 384well; NBS; CORNING #3640

| SMILES | Inhibition (Klebsiella pneumoniae) | Inhibition (Candida albicans) | Inhibition (Cryptococcus neoformans) |
| --- | --- | --- | --- |
| COc1ccc(CCN)cc1OC | 8.69% | 2.72% | -1.54% |
| CS(=O)(=O)O.O=C(O[C@@H]1C[C@@H]2C[C@H]3C[C@H](C1)N2CC3=O)c1c[nH]c2ccccc12 | 8.46% | 2.39% | 1.75% |
| COc1ccc(C(CN(C)C)C2(O)CCCCC2)cc1.Cl (stereo not drawn) [VENLAFAXINE HYDROCHLORIDE] | 15.76% | 3.64% | -9.68% |
| c1ccc(Cn2ccnc2)cc1 | 8.34% | 2.99% | 0.79% |
| C[C@]12CC[C@H]3[C@@H](CCC4=CC(=O)CC[C@@H]43)[C@@H]1CC[C@@H]2O [NANDROLONE] | 5.92% | 7.15% | -1.13% |
| COc1ccc2[nH]cc(CCN)c2c1 [5-METHOXYTRYPTAMINE] | 5.41% | 3.97% | -39.41% |
| CCCC(C)(COC(N)=O)COC(=O)NC(C)C (stereo not drawn) [CARISOPRODOL] | 4.45% | 4.69% | 4.79% |
| CNC1=Nc2ccc(Cl)cc2C(c2ccccc2)=[N+]([O-])C1 [CHLORDIAZEPOXIDE] | 19.46% | 2.53% | -9.21% |
| CCOC(=O)c1ncn2c1CN(C)C(=O)c1cc(F)ccc1-2 [FLUMAZENIL] | -2% | 0.3% | -8.54% |
| CNS(=O)(=O)Cc1ccc2[nH]cc(CCN(C)C)c2c1.O=C(O)CCC(=O)O [SUMATRIPTAN SUCCINATE] | 9.24% | 4.97% | -9.65% |
| COc1cc2c(cc1OC)[C@@]13CCN4CC5=CCO[C@H]6CC(=O)N2[C@H]1[C@H]6[C@H]5C[C@H]43 [BRUCINE] | 6.18% | 2.36% | -1.81% |
| CN[C@@H]1C[C@@H](c2ccc(Cl)c(Cl)c2)c2ccccc21.Cl [INDATRALINE HYDROCHLORIDE] | -0.11% | 2.5% | -6.06% |
| c1cncc([C@@H]2CCCN2)c1 [NORNICOTINE] | 9.44% | 3.55% | -7.65% |
| Cl.NCCc1ccc(O)c(O)c1 [DOPAMINE HYDROCHLORIDE] | 13.84% | -0.19% | -1.49% |
| CC(C)NCC(O)COc1cccc2[nH]ccc12 (stereo not drawn) [PINDOLOL] | 17.1% | 3.5% | -9.82% |
| C[C@]12CC[C@H](O)CC1=CC[C@@H]1[C@@H]2CC[C@]2(C)C(=O)CC[C@@H]12 [PRASTERONE] | 10.09% | 14.5% | 2.55% |
| CC[C@@H](C(N)=O)N1CCCC1=O | 13.35% | 2.36% | -2.67% |
| C=C(C)CN1CC[C@]23c4c5ccc(O)c4O[C@H]2c2[nH]c4ccccc4c2C[C@@]3(O)C1C5.Cl.O | 12.32% | 1.9% | -7.24% |
| Brc1c(NC2=NCCN2)ccc2nccnc12 [BRIMONIDINE] | 7.83% | 3.99% | -1.44% |
| CC(O)(CS(=O)(=O)c1ccc(F)cc1)C(=O)Nc1ccc(C#N)c(C(F)(F)F)c1 (stereo not drawn) [BICALUTAMIDE] | 7.16% | -0.48% | -5.03% |
| CN1C(=O)CN=C(c2ccccc2)c2cc([N+](=O)[O-])ccc21 [NIMETAZEPAM] | 13.4% | 0.89% | -7.7% |
| c1ccc2c(c1)Nc1ccccc1S2 [PHENOTHIAZINE] | 1.87% | 4.65% | 6.01% |
| CC(C)[C@]12O[C@H]1[C@@H]1O[C@]13[C@]1(O[C@H]1C[C@H]1C4=C(CC[C@@]13C)C(=O)OC4)[C@@H]2O [TRIPTOLIDE] | 7.24% | 1.65% | -8.43% |
| CC(=O)[C@H]1CC[C@H]2[C@@H]3CCC4=CC(=O)CC[C@]4(C)[C@H]3CC[C@]12C [PROGESTERONE] | 23.48% | 11.4% | -1.48% |
| O=C(O[C@@H]1Cc2c(O)cc(O)cc2O[C@@H]1c1cc(O)c(O)c(O)c1)c1cc(O)c(O)c(O)c1 [EPIGALOCATECHIN GALLATE] | 17.83% | 3.47% | -2.04% |
| Cl.c1ccc2c(CC3=NCCN3)cccc2c1 [NAPHAZOLINE HYDROCHLORIDE] | 13.63% | 3.38% | -4.12% |

From ChEMBL document CHEMBL4513141, “CO-ADD screening of NIH (USA) - Clinical Collection” (2021)
